PubChem BioAssay AID1159580 (chemical genetic matrix, 2015)
Screen size: about 5,500 compounds; about 2,000 (36%) were called active. Another 18% or so got no clear call; they are omitted. The list shows a part of the results. Values without a mark were called inactive. Rule as the data show it: active = normalized growth mostly below about 0.91 (no sharp cut-off); inconclusive = no clear call, values can overlap the other calls; inactive = mostly above about 0.92.

Experiment: chemical genetic growth profiling, strain panel (AID 1159580);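 also: tested at 20 µM; growth read once vehicle control cultures reached saturation at 30 °C; 1 = growth at the plate median or of vehicle wells; lower values mean less growth of the strain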
Conditions: growth OD

Structure (SMILES): O=C(Oc1cc(O)cc2c1C[C@@H](OC(=O)c1cc(O)c(O)c(O)c1)[C@@H](c1cc(O)c(O)c(O)c1)O2)c1cc(O)c(O)c(O)c1
- normalized growth (S. cerevisiae deletion strains, locus YJL187C, strain SWE1, hits give low values): 1.02
- normalized growth (S. cerevisiae deletion strains, locus YJR043C, strain POL32, hits give low values): 0.13 (active)
- normalized growth (S. cerevisiae deletion strains, locus YJR066W, strain TOR1, hits give low values): 0.949
- normalized growth (S. cerevisiae deletion strains, locus YKL009W, strain mrt4, hits give low values): 1.02
- normalized growth (S. cerevisiae deletion strains, locus YKL068W, hits give low values): 0.985
- normalized growth (S. cerevisiae deletion strains, locus YKL085W, strain MDH1 (second series), hits give low values): 1.03
- normalized growth (S. cerevisiae deletion strains, locus YKL085W, strain MDH1, hits give low values): 1.03
- normalized growth (S. cerevisiae deletion strains, locus YKL160W, strain elf1, hits give low values): 1.01
- normalized growth (S. cerevisiae deletion strains, locus YKR001C, strain vps1, hits give low values): 0.599 (active)
- normalized growth (S. cerevisiae deletion strains, locus YKR026C, strain gcn3, hits give low values): 0.984
- normalized growth (S. cerevisiae deletion strains, locus YKR091W, strain srl3, hits give low values): 1.01
- normalized growth (S. cerevisiae deletion strains, locus YLL001W, strain dnm1, hits give low values): 1.01
- normalized growth (S. cerevisiae deletion strains, locus YLL026W, hits give low values): 1.01
- normalized growth (S. cerevisiae deletion strains, locus YLL041C, strain sdh2, hits give low values): 1.01
- normalized growth (S. cerevisiae deletion strains, locus YLR027C, strain aat2, hits give low values): 0.996
- normalized growth (S. cerevisiae deletion strains, locus YLR039C, strain RIC1, hits give low values): 0.233 (active)
- normalized growth (S. cerevisiae deletion strains, locus YLR058C, strain SHM2, hits give low values): 0.141 (active)
- normalized growth (S. cerevisiae deletion strains, locus YLR102C, strain apc9, hits give low values): 0.948
- normalized growth (S. cerevisiae deletion strains, locus YLR113W, strain HOG1, hits give low values): 1.06
- normalized growth (S. cerevisiae deletion strains, locus YLR221C, strain rsa3, hits give low values): 1.03
- normalized growth (S. cerevisiae deletion strains, locus YLR258W, strain gsy2, hits give low values): 1.01
- normalized growth (S. cerevisiae deletion strains, locus YLR262C, strain YPT6 (second series), hits give low values): 1.01
- normalized growth (S. cerevisiae deletion strains, locus YLR268W, strain sec22, hits give low values): 0.414 (active)
- normalized growth (S. cerevisiae deletion strains, locus YLR320W, strain mms22, hits give low values): 1.04
- normalized growth (S. cerevisiae deletion strains, locus YLR330W, strain CHS5, hits give low values): 0.613 (active)
- normalized growth (S. cerevisiae deletion strains, locus YLR342W, strain FKS1 (second series), hits give low values): 0.198 (active)
- normalized growth (S. cerevisiae deletion strains, locus YLR342W, strain FKS1, hits give low values): 1.04
- normalized growth (S. cerevisiae deletion strains, locus YLR357W, strain rsc2, hits give low values): 1.01
- normalized growth (S. cerevisiae deletion strains, locus YLR370C, strain arc18, hits give low values): 1.01
- normalized growth (S. cerevisiae deletion strains, locus YLR371W, strain rom2, hits give low values): 0.602 (active)
- normalized growth (S. cerevisiae deletion strains, locus YLR384C, strain iki3, hits give low values): 0.998
- normalized growth (S. cerevisiae deletion strains, locus YLR418C, strain cdc73, hits give low values): 0.341 (active)
- normalized growth (S. cerevisiae deletion strains, locus YML016C, strain PPZ1, hits give low values): 0.083 (active)
- normalized growth (S. cerevisiae deletion strains, locus YML032C, strain rad52, hits give low values): 0.857 (active)
- normalized growth (S. cerevisiae deletion strains, locus YML120C, strain ndi1, hits give low values): 1.01
- normalized growth (S. cerevisiae deletion strains, locus YML124C, strain tub3, hits give low values): 0.824 (active)
- normalized growth (S. cerevisiae deletion strains, locus YMR078C, strain ctf18, hits give low values): 0.938
- normalized growth (S. cerevisiae deletion strains, locus YMR125W, strain sto1, hits give low values): 0.985
- normalized growth (S. cerevisiae deletion strains, locus YMR129W, hits give low values): 1.01
- normalized growth (S. cerevisiae deletion strains, locus YMR205C, strain PFK2, hits give low values): 1.02
- normalized growth (S. cerevisiae deletion strains, locus YMR223W, strain ubp8, hits give low values): 0.666 (active)
- normalized growth (S. cerevisiae deletion strains, locus YMR231W, strain pep5, hits give low values): 0.981
- normalized growth (S. cerevisiae deletion strains, locus YMR307W, strain GAS1, hits give low values): 0.448 (active)
- normalized growth (S. cerevisiae deletion strains, locus YNL067W, strain RPL9B, hits give low values): 0.366 (active)
- normalized growth (S. cerevisiae deletion strains, locus YNL071W, strain lat1, hits give low values): 1.02
- normalized growth (S. cerevisiae deletion strains, locus YNL183C, strain NPR1, hits give low values): 0.943
- normalized growth (S. cerevisiae deletion strains, locus YNL209W, strain ssb2, hits give low values): 0.991
- normalized growth (S. cerevisiae deletion strains, locus YNL233W, strain BNI4, hits give low values): 0.455 (active)
- normalized growth (S. cerevisiae deletion strains, locus YNL248C, strain rpa49, hits give low values): 1.03
- normalized growth (S. cerevisiae deletion strains, locus YNL250W, strain rad50, hits give low values): 0.953
- normalized growth (S. cerevisiae deletion strains, locus YNL271C, strain bni1, hits give low values): 0.941
- normalized growth (S. cerevisiae deletion strains, locus YNL298W, strain CLA4, hits give low values): 0.948
- normalized growth (S. cerevisiae deletion strains, locus YNL307C, strain MCK1, hits give low values): 0.915
- normalized growth (S. cerevisiae deletion strains, locus YNL322C, strain KRE1 (second series), hits give low values): 1.01
- normalized growth (S. cerevisiae deletion strains, locus YNR049C, strain mso1, hits give low values): 1.03
- normalized growth (S. cerevisiae deletion strains, locus YNR052C, strain pop2, hits give low values): 0.436 (active)
- normalized growth (S. cerevisiae deletion strains, locus YOL012C, strain htz1): 0.207
- normalized growth (S. cerevisiae deletion strains, locus YOL147C, strain pex11, hits give low values): 0.779 (active)
- normalized growth (S. cerevisiae deletion strains, locus YOR001W, strain rrp6, hits give low values): 1.02
- normalized growth (S. cerevisiae deletion strains, locus YOR061W, strain CKA2, hits give low values): 0.218 (active)
- normalized growth (S. cerevisiae deletion strains, locus YOR069W, strain VPS5, hits give low values): 0.182 (active)
- normalized growth (S. cerevisiae deletion strains, locus YOR070C, strain gyp1, hits give low values): 1
- normalized growth (S. cerevisiae deletion strains, locus YOR080W, strain dia2, hits give low values): 1.02
- normalized growth (S. cerevisiae deletion strains, locus YOR083W, strain WHI5, hits give low values): 0.999
- normalized growth (S. cerevisiae deletion strains, locus YOR106W, strain vam3, hits give low values): 0.989
- normalized growth (S. cerevisiae deletion strains, locus YOR136W, strain idh2, hits give low values): 0.795 (active)
- normalized growth (S. cerevisiae deletion strains, locus YOR144C, strain elg1, hits give low values): 0.814 (active)
- normalized growth (S. cerevisiae deletion strains, locus YOR184W, strain ser1, hits give low values): 0.445 (active)
- normalized growth (S. cerevisiae deletion strains, locus YOR231W, strain MKK1, hits give low values): 1.02
- normalized growth (S. cerevisiae deletion strains, locus YOR265W, strain rbl2, hits give low values): 1.02
- normalized growth (S. cerevisiae deletion strains, locus YOR270C, strain vph1, hits give low values): 1.06
- normalized growth (S. cerevisiae deletion strains, locus YOR290C, strain snf2, hits give low values): 0.988
- normalized growth (S. cerevisiae deletion strains, locus YOR316C, strain cot1, hits give low values): 0.947
- normalized growth (S. cerevisiae deletion strains, locus YPL051W, strain arl3, hits give low values): 1
- normalized growth (S. cerevisiae deletion strains, locus YPL055C, strain LGE1, hits give low values): 0.139 (active)
- normalized growth (S. cerevisiae deletion strains, locus YPL078C, strain atp4, hits give low values): 0.983
- normalized growth (S. cerevisiae deletion strains, locus YPL106C, strain sse1, hits give low values): 1.01
- normalized growth (S. cerevisiae deletion strains, locus YPL240C, strain hsp82, hits give low values): 1.01
- normalized growth (S. cerevisiae deletion strains, locus YPL256C, strain CLN2, hits give low values): 1.07
- normalized growth (S. cerevisiae deletion strains, locus YPR119W, strain clb2, hits give low values): 0.972
- normalized growth (S. cerevisiae deletion strains, locus YPR141C, strain kar3, hits give low values): 0.974
- normalized growth (S. cerevisiae deletion strains, locus YPR163C, strain tif3, hits give low values): 0.87 (active)
- normalized growth (S. cerevisiae deletion strains, locus YPR167C, strain met16, hits give low values): 0.847 (active)
- normalized growth (S. cerevisiae deletion strains, strain wtn01, hits give low values): 0.433 (active)
- normalized growth (S. cerevisiae strains, strain wild type, hits give low values): 0.0757 (active)
